MCL1-BIM inh – inhibitors of human MCL1 binding to BIM-BH3 peptide. GST-MCL1 / FITC-Bim-BH3 fluorescence polarization. Q07820. inhibition, % at 10.9 µM. actives 0.68% (n = 320,000);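 active means inhibition above the mean inhibition of all tested compounds plus 3 SD, set per campaign, cut at about 40% in these data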;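 further: 0% = DMSO wells and 100% = unlabeled Bim-BH3 peptide control; higher means more loss of mP so more displacement of Bim peptide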
Target sequence (Q07820 whole entry, looked up): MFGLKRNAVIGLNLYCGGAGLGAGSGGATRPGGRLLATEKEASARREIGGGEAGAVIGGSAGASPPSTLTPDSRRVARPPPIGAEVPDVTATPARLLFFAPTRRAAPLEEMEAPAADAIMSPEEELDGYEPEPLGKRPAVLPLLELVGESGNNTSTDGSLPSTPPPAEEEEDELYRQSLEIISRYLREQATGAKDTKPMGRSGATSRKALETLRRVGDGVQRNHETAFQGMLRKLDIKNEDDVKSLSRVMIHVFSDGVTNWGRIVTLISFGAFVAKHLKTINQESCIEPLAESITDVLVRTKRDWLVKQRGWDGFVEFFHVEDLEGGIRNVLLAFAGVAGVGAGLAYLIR
GLD-1 TGE inh – GLD-1-TGE RNA interaction inhibition (C. elegans). purified GLD-1 + fluorescein TGE RNA, fluorescence polarization. inhibition, % at 5.96 µM. actives 0.44% (n = 320,000);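 active means percent inhibition above a per-plate cutoff, the plate mean of test compounds plus 3 SD, cut at about 30% in these data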;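 further: 0% = DMSO wells with GLD-1 and probe and 100% = wells lacking GLD-1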
Bcl-xL primary – Bcl-xL (human) inhibition. Q07817. GST-Bcl-xL / FITC-Bim BH3 peptide fluorescence polarization. actives 0.7% (n = 320,000). inhibition, % at 10.9 µM. AID 2129;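 active means inhibition above the mean of all tested compounds plus 3 SD, cutoff set per campaign, cut at about 30% in these data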;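 further: 0% = DMSO wells and 100% = unlabeled Bim-BH3 peptide competitor; inhibitors lower millipolarization by displacing the labeled peptide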
Target sequence (Q07817 whole entry, looked up): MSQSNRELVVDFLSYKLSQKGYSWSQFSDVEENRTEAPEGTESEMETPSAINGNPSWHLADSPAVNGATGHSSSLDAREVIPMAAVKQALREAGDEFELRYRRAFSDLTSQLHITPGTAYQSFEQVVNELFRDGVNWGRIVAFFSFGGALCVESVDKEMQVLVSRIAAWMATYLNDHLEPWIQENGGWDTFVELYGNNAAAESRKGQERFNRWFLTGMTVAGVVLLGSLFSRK
Mcl1-Bid inh – disrupts binding of human Mcl-1 to Bid peptide | inhibition, % at 21.7 µM | Q07820 | actives 0.97% (n = 220,000) | TR-FRET Mcl-1/Bid-Dy647 peptide binding, 1536-well;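 active means compounds that cut the binding signal by more than half at the single screening dose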;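 further: His-tagged Mcl-1 with europium anti-His antibody binding Bid BH3 peptide; 0% = Mcl-1 plus peptide wells and 100% = peptide-only wells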
Mcl1-Noxa inh – disrupts binding of human Mcl-1 to Noxa peptide. Q07820. TR-FRET Mcl-1/Noxa peptide binding, 2 h. inhibition, % at 21.7 µM. actives 1.5% (n = 220,000). AID 1022;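 active means compounds that cut the protein-peptide binding signal by more than 50% relative to plate controls in a single-dose test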;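 further: His-tagged Mcl-1 with rhodamine Noxa BH3 peptide and terbium anti-His antibody; 0% = Mcl-1 plus Noxa peptide wells and 100% = peptide-only wells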
Mcl-1 Bim block – inhibitors of Bim-Mcl-1 interaction, human; actives 0.1% (n = 190,000); Q07820; inhibition, % at 10 µM; AID 1009; Bead-based flow cytometry, Bim peptide-Mcl-1 binding; in the data active means inhibition above about 40%;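 further: 0% = no compound tracer wells and 100% = peptide blocker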
Bcl-xL conf – Bcl-xL (human) inhibition, MCL1 counter-screen confirmation. shares compounds with MCL1-BIM inh. GST-Bcl-xL / FITC-Bim BH3 peptide FP binding. inhibition, % at 10.9 µM. actives 54% (n = 1,700);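 active means inhibition above a cutoff equal to the mean inhibition of all tested compounds plus 3 SD, cut at about 30% in these data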;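 further: 0% = DMSO wells and 100% = unlabeled Bim BH3 control peptide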
MCL1 BIM confirm – confirmation of human MCL1 and BIM-BH3 interaction inhibitors; shares compounds with MCL1-BIM inh; GST-MCL1 / FITC-Bim-BH3 fluorescence polarization; inhibition, % at 10.9 µM; actives 61% (n = 1,700); AID 2168;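 active means inhibition above the average of all tested compounds plus 3 SD, cut at about 40% in these data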;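 further: 0% = DMSO wells and 100% = unlabeled Bim-BH3 control peptide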
Starred values were filed as active, the others as inactive; x = no result shown; + = active, no number; ! = a repeat was not active. In the library only some 2.3% were active in any assay of this set; here they are far more common.

SMILES | MCL1-BIM inh | GLD-1 TGE inh | Bcl-xL primary | Mcl1-Bid inh | Mcl1-Noxa inh | Mcl-1 Bim block | Bcl-xL conf | MCL1 BIM confirm
COc1cc(CCC(=O)N2CCN(S(=O)(=O)c3ccc(C)cc3)CC2)cc(OC)c1OC | -14.3 | 2.4 | -13.2 | x | x | x | x | x
O=C1NC(=Nc2ccc(Cl)cc2)/C(=C/c2ccco2)S1 | 90.2* | 5.2 | 58.7* | 57.3* | 65.9* | 4.0 | 37.7* | 74.7*
O=C(CNC1CCCCC1)Nc1ccc(Cl)cc1 | -2.7 | -2.1 | 0.1 | x | x | x | x | x
COc1ccc(NC(=O)c2cccc(-c3ccc(O)cc3)c2)cn1 | 179.5* | 135.2* | 144.1* | x | x | x | 107.3* | 132.6*
CN1CCc2cccc3c2[C@H]1Cc1ccc(O)c(O)c1-3 | 56.0* | 6.9 | 35.8* | -64.7 | 87.7* | 7.0 | 41.7* | 70.0*
N#Cc1c(SCC(=O)Nc2nc3ccc(Br)cc3s2)sc2c(O)cc(=O)[nH]c12 | 47.8* | -8.1 | 19.4 | x | x | x | 22.8 | 54.1*
COc1cc(/C=N/NC(=O)c2cccc([N+](=O)[O-])c2)ccc1OCc1ccccc1 | 5.3 | 9.4 | 1.4 | -23.1 | 20.8 | -1.0 | x | x
COc1cc(SSc2cc(OC)cc([N+](=O)[O-])c2N)c(N)c([N+](=O)[O-])c1 | 54.8* | 6.8 | 26.3 | -13.4 | 75.3* | x | 30.6* | 52.9*
CCOC(=O)C1Nc2ccc(Br)cc2C2C=CCC12 (stereo not drawn) | 44.3* | 8.8 | 24.8 | x | x | x | 9.2 | 9.2
COC(=O)CNC(=O)C1Nc2ccccc2C2C=CCC12 (stereo not drawn) | 22.4 | 5.9 | 23.1 | x | x | x | x | x
COc1ccc(NC(=O)CN2C(=O)COc3ccc(C)cc32)cc1 | 5.1 | -3.0 | 6.9 | x | x | x | x | x
Nc1ccc(N2CCCCCC2)cc1 | 41.7* | 20.6 | 26.7 | -19.3 | 65.0* | 7.0 | 38.3* | 57.4*
N=c1c(C(=O)NCc2ccco2)cc2c(=O)n3ccccc3nc2n1CC1CCCO1 (stereo not drawn) | 31.1 | 16.6 | 29.8 | x | x | x | x | x
CCOC(=O)C(Sc1nn(C)c(=S)s1)C(C)=O (stereo not drawn) | -22.6 | 5.2 | -14.9 | 10.6 | x | -3.0 | x | x
COc1ccc(NC(=O)CN2C(=O)COc3ccccc32)cc1OC | -1.8 | 0.4 | 2.9 | x | x | x | x | x
CC12CC3CC(C)(C1)CC(C(=O)Nc1nncs1)(C3)C2 | 15.2 | 3.3 | 7.7 | x | x | x | x | x
Cc1ccccc1-n1c(SCc2c(C)noc2C)nnc1-c1cccnc1 | 143.8* | 88.9* | 133.2* | -13.1 | 14.5 | -7.0 | 116.2* | 135.8*
O=C1CCNc2cc3ccccc3cc21 | 130.6* | 56.7* | 112.1* | -88.0 | 59.5* | 4.0 | 114.3* | 143.7*
C=CCn1c(O)c(N=NC(=O)c2ccccc2NS(=O)(=O)c2cccs2)c2ccccc21 | 49.5* | 4.1 | 3.4 | -11.8 | 16.3 | 10.0 | 78.8* | 120.2*
Cc1noc(C)c1C(=O)N1CCCC(C(=O)c2cccc(C(F)(F)F)c2)C1 (stereo not drawn) | 4.2 | -1.7 | 7.4 | -117.8 | 3.4 | 0.0 | x | x
O=C(N=Nc1c(O)[nH]c2ccccc12)c1cc(-c2cccs2)[nH]n1 | 43.2* | -5.3 | 15.3 | -47.0 | 46.2 | x | 11.7 | 31.4
COCCN(C(=O)COC(=O)c1cc2c(s1)CCC2)c1c(N)n(Cc2ccccc2)c(=O)[nH]c1=O | 90.8* | 2.9 | 31.9* | x | x | x | 39.8* | 88.4*
CCOc1ccccc1C(=O)NCC(=O)NNC(=O)c1cccs1 | x | 10.1 | x | x | x | x | x | x
Oc1ccc(O)c(/C(=N/Nc2ccccc2)c2ccccc2)c1 | 48.7* | 1.4 | 25.9 | x | x | x | 17.1 | 13.0
COc1ccc(C(C)(C)C)cc1NC(=O)c1ccccc1-n1cnnn1 | x | 4.6 | x | x | x | x | x | x
SMILES | MCL1-BIM inh | GLD-1 TGE inh | Bcl-xL primary | Mcl1-Bid inh | Mcl1-Noxa inh | Mcl-1 Bim block | Bcl-xL conf | MCL1 BIM confirm
CCCCc1cc(=O)oc2cc(OC(C)C(=O)NCCN3CCOCC3)c(Cl)cc12 (stereo not drawn) | -2.8 | -7.5 | 2.2 | x | x | x | x | x
O=C(O)c1cc(-c2ccco2)nc2ccc(Br)cc12 | 140.9*! | 68.1*! | 95.9*! | 26.3 | 83.9*! | 4.0 | 44.9* | 88.5*
NC(=O)Cn1c(=O)n(Cc2ccco2)c(=O)c2c3c(sc21)CCCCC3 | 77.2* | 5.9 | 33.8* | -17.8 | 64.2* | -1.0 | 31.4* | 76.5*
COC1CCN(C(=O)CC2C(=O)NCCN2CC(C)(C)C)CC1 (stereo not drawn) | 50.2* | 28.2 | 44.6* | -169.5 | 1.6 | 0.0 | 9.9 | 19.3
O=C1CSC(=S)N1/N=C/c1ccc(O)c(O)c1O | 84.9* | -5.0 | 66.0* | 100.1* | 100.6* | x | 74.7* | 93.5*
Cc1ccc(C2C(C(=O)c3cccs3)=C(O)C(=O)N2c2nnc(C)s2)cc1 (stereo not drawn) | 86.3* | 101.5* | 96.0* | -13.5 | 15.1 | -1.0 | 122.8* | 142.7*
O=C(CN1CCN(Cc2ccccc2)C1=O)NCc1ccc(Cl)cc1 | 0.6 | -0.5 | 3.8 | -33.4 | -14.9 | -2.0 | x | x
CN1CC=C2C(C#N)=C(N)C(C#N)(C#N)C(c3ccsc3)C2C1 (stereo not drawn) | 117.4* | 70.2* | 105.9* | -19.9 | 12.3 | -1.0 | 22.8 | 26.7
CC1CC(C)CN(S(=O)(=O)c2ccc3oc(=O)ccc3c2)C1 (stereo not drawn) | -1.2 | -0.4 | -0.4 | x | x | x | x | x
CCOc1cc(-c2ccc(N)c(OCC)c2)ccc1N | 174.0* | 126.8* | 148.2* | -20.2 | 8.4 | 0.0 | 134.1* | 183.1*
NS(=O)(=O)c1ccc(CNC(=O)c2ccccc2SCC(=O)N2CCCC2)cc1 | 5.9 | 4.0 | -2.1 | x | x | x | x | x
O=C(C1CCCN(Cc2ccc(Br)cc2)C1)N1CCCCC1 (stereo not drawn) | 5.3 | 13.9 | 3.1 | x | x | x | x | x
CCOC(=O)c1cccc(OS(=O)(=O)Cc2ccccc2)c1 | 0.3 | 7.0 | -0.6 | x | x | x | x | x
CC1(C)Cc2c(cnn2-c2ccc(F)cc2)C(NC(=O)c2ccc(=O)oc2)C1 (stereo not drawn) | -6.7 | -2.3 | 2.4 | x | x | x | x | x
CN(C)c1ccc(NC(=S)NC23CC4CC(CC(C4)C2)C3)cc1 | 8.2 | 9.5 | 2.9 | x | x | x | x | x
c1coc(-c2nc(-c3ccco3)c(-c3ccco3)nc2-c2ccco2)c1 | 105.6* | 22.6 | 80.0* | 96.9* | 108.5* | 0.0 | 18.4 | 56.9*
Cc1cc[n+](-c2[nH]c(=O)sc2/C=N/NC([S-])=Nc2ccccc2)cc1 | 163.8* | 115.9* | 138.9* | -63.9 | 10.0 | -6.0 | 128.2* | 128.4*
CC(C)(C)c1cc(C2=CSC3=NCCN23)cc(C(C)(C)C)c1O | 2.9 | 1.1 | 4.8 | x | x | x | x | x

Bioassay records deposited in PubChem BioAssay by several laboratories.
